Assay outcomes: PubChem BioAssay, National Center for Advancing Translational Sciences (NCATS)
In the library only some 19% were active in any assay of this set; here they are far more common.
HT1080 IDH1KD tx = HT-1080 IDH1 knockdown cell toxicity (counter line); HT-1080 IDH1 knockdown viability, ATP luminescence, 48 h; Potency, µM (series often up to 46.1 µM), without a hit: at the top dose activity, negative = toxicity, hits mostly cytotoxic; hit rate 2% among 360,000;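 note: potency is the fitted concentration of half-maximal effect; 0% = DMSO wells and -100% = cell-free medium wells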
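Knockdown cells (IDH1KD HT-1080) received compounds 2 h after plating at 750 cells/well and were kept 48 h at 37 °C in 5% FBS RPMI. A CellTiter-Glo luminescence read gave % activity for curve fitting.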
IL1B secr inh = blocks inflammasome-driven IL-1 beta release | hit rate 4.7% among 360,000 | THP-1 LPS/ATP IL-1B secretion, AlphaLISA, 16 h; hits give low values | activity change, % at 57.5 µM; in the data active = activity change below about -50%; inconclusive = mostly about -30% to -49%
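Secreted IL-1B measured by AlphaLISA bead assay after 16 h compound exposure of THP-1 cells; compounds (final up to 57.5 uM) added 1 h before LPS (250 ng/mL) and ATP (1.25 mM) stimulation; lower signal means less secretion.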
DT40 TDP1 no CPT = qHTS for Inhibitors of human tyrosyl-DNA phosphodiesterase 1 (TDP1): qHTS in cells in absence of CPT. DT40 Tdp1-/- hTDP1 cells, no CPT, ATP luminescence, 48 h. Potency, µM (titrated, usually from 46.2 µM), without a hit: at the highest dose activity change, negative = growth inhibition, most hits filed as inhibitors. hit rate 15% among 420,000; note: potency is the fitted concentration of half-maximal effect; nearly all actives have a fitted effect of over 55% in size
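Chicken DT40 Tdp1-/- cells complemented with human TDP1, screened without camptothecin (DMSO vehicle only), 400 cells/well. Compounds pin-transferred, cells incubated at 37 °C for at least 48 hr. Growth read as ATP-dependent luminescence (CellTiter-Glo, 30 min at RT).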
DT40 TDP1 CPT = DT40-hTDP1 cell growth loss with CPT. chicken DT40 Tdp1-/-;hTDP1 cells + 20 nM CPT, ATP luminescence, 48 h. Potency, µM (highest dose often 46.2 µM), without a hit: at the top dose activity change, negative = growth inhibition, most hits filed as inhibitors. hit rate 12% among 420,000. AID 686979; note: potency is the fitted concentration of half-maximal effect; nearly all actives have a fitted effect of over 55% in size
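Cell growth measured by CellTiter-Glo luminescence after a minimum 48 h, 37 C compound exposure with 20 nM CPT in Tdp1-knockout DT40 cells stably expressing hTDP1, seeded 400/well; qHTS titration format.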
HT1080NT lethal = kills 2HG-producing HT-1080-NT fibrosarcoma cells; Potency, µM (titrated, usually from 46.1 µM), without a hit: at the top dose activity, negative = less viability, most hits filed as cytotoxic; AID 686970; HT-1080-NT fibrosarcoma viability, CellTiter-Glo ATP luminescence, 48 h; hit rate 1.6% among 360,000;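 note: NT is the 2HG producing partner of a matched IDH1 knockdown line; potency is the fitted concentration of half-maximal effect; 0% = DMSO-treated cells and -100% = media-only wells without cells; nearly all actives have a fitted effect of over 55% in size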
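HT-1080-NT; 750 cells/well; 5% FBS RPMI; 48 h compound, 37 degrees C; CellTiter-Glo luminescence; curve fitting and curve-class assignment.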
Active calls of the source: *; ? = inconclusive; / = not tested or not shown. Unless noted, calls come from the whole dose curve; as a rule, active = well fitted curve in the direction sought with a large enough effect; inconclusive = small, poorly fitted or top-dose-only effect, or another doubt; inactive = no such curve, though single readings can be large; an effect the other way counts as inactive or inconclusive. Unless noted, % is set by controls: 0 for no effect and ±100 for the full control effect.

SMILES | HT1080 IDH1KD tx | IL1B secr inh | DT40 TDP1 no CPT | DT40 TDP1 CPT | HT1080NT lethal
Cc1ccc(C(=O)Nc2cccc(-c3ccc(N4CCOCC4)nn3)c2)cc1C | -5.1% | 16.8 | ? | ? | -28.2%
COc1cccc(-c2cnc3c(NC=O)cc(-c4ccccc4Oc4ccccc4)cn23)c1 | ? | 11.3 | ? | ? | ?
COc1ccc(NC(=O)c2cc(C3CCCCN3S(=O)(=O)c3cccs3)on2)c(C)c1 (configuration not stated) | -11.7% | 10.2 | 23.1µM* | ? | -1.6%
Cc1ccc(S(=O)(=O)N2CCN(C(=O)CCn3cncn3)CC2)cc1 | 6.4% | -3.4 | 1.7% | 22.3% | 2.7%
Cc1ccccc1C(=O)NC(CC(C)C)C(=O)NCC(C)(C)N1CCOCC1 (configuration not stated) | -11.0% | 21.9 | 8.6% | -3.2% | 3.8%
Cc1ccc2[nH]c(=O)c(CN(Cc3cccnc3)C(=O)c3ccncc3)cc2c1 | ? | 9.8 | 20.6µM* | ? | ?
CCCNC(=O)/C(C#N)=C1\N=C(NC(=O)c2ccco2)c2ccccc21 | -5.9% | -6.4 | ? | 16.4µM* | -6.0%
Cc1cc(C)c2nc(SCC(=O)NCC3CCCO3)c(C#N)cc2c1 (configuration not stated) | 18.8% | -51.2* | -9.0% | 8.4% | 20.2%
Cc1noc(-c2ccc(C(F)(F)F)cc2)c1NC(=O)Nc1ccc(Cl)cc1 | ? | -53.4* | 3.66µM* | 4.61µM* | ?
Cc1cc(C)cc(NC(=O)C(Sc2ncnc3ccccc23)c2ccccc2)c1 (configuration not stated) | -17.4% | -58.2* | ? | ? | -3.9%
COc1ccc(/C=N/OC(=O)Nc2ccccc2OC)cc1 | 5.8µM* | 0.0 | 1.64µM* | 1.46µM* | 9.2µM*
COC(=O)c1[nH]nc(-c2ccccc2)c1-c1ccccc1 | -7.4% | -0.2 | ? | 2.7% | -12.6%
O=C(CN(CC1CCCO1)C(=O)CNS(=O)(=O)c1ccccc1)NCCc1ccccc1 (configuration not stated) | -2.5% | -15.2 | -2.1% | -4.2% | 4.3%
COc1ccc(N(C(=O)Cc2cccs2)C(C(=O)NC2CCCCC2)c2cccn2C)cc1OC (configuration not stated) | -0.2% | -5.6 | -17.7% | -1.0% | 1.3%
CCOC(=O)c1ccccc1NC(=O)CSC(C)C(=O)Nc1cc(C)on1 (configuration not stated) | 3.0% | 16.5 | ? | ? | -1.7%
CCOCCCNC(=O)Cn1cc2c(n1)-c1c(oc(C(=O)N3CCCC3)c1C)CC2 | -2.6% | 18.0 | ? | ? | 0.4%
CCN(CC(=O)Nc1ccc2c(c1)OCCO2)c1nc(-c2cccnc2)nc2ccccc12 | -13.8% | -29.6 | 23.1µM* | ? | -1.3%
O=C(Cn1nnc(-c2ccccc2)n1)Nc1cccc(S(=O)(=O)N2CCOCC2)c1 | 7.1% | -9.2 | 11.6µM* | ? | 6.8%
COc1cc(/C=C2\C=Cc3ccccc32)cc(OC)c1OC | / | / | 15.8µM* | ? | /
Cc1cc(C)nc(N/N=C/c2ccccc2OCc2ccc(Cl)cc2)n1 | ? | 10.3 | ? | 16.4µM* | -22.2%
CCCc1nn2c(=O)cc(COC(=O)c3cccc(NC(=O)COc4ccc(F)cc4)c3)nc2s1 | / | / | -10.9% | 0.9% | /
CCOC(=O)C1=CC[C@@H](c2ccco2)N(S(=O)(=O)c2ccc(C)cc2)[C@H]1C(=O)OCC | 7.2% | 1.2 | 18.4µM* | ? | 8.6%
CN(C)CCCCCCNc1nccc(N2CCN(C)CC2)n1 | / | / | 20µM* | 10µM* | /
O=c1ccc2ccc(Oc3ccc(Cl)cc3[N+](=O)[O-])cc2o1 | -5.7% | 6.8 | -6.9% | 12.4% | -9.7%
Cc1ccc(NC(=O)CSC(C)C(=O)NCCc2ccccn2)cc1 (configuration not stated) | -1.0% | -3.2 | -8.7% | -8.8% | 7.8%
SMILES | HT1080 IDH1KD tx | IL1B secr inh | DT40 TDP1 no CPT | DT40 TDP1 CPT | HT1080NT lethal
O=C(CSc1nccc(=O)[nH]1)N1CCOCC1 | 4.2% | 0.7 | 18.2% | 14.4% | 17.5%
Cc1nnsc1-c1c(C(=O)Oc2ccccc2)c(C)nn1-c1ccccc1 | -7.7% | 1.2 | ? | -22.0% | -0.9%
CCCCCCc1nc2ccccc2c(=O)n1NC(=O)c1c(O)c2c(n(CC(C)C)c1=O)CCCC2 | -29.7% | -12.8 | 3.26µM* | 4.61µM* | -12.8%
c1cncc(-c2nc(NCc3ccc4c(c3)OCO4)c3ccccc3n2)c1 | -12.0% | -4.9 | 20.6µM* | ? | 0.7%
S=C(NCc1ccco1)N1CCN(c2nc(-c3ccc(Cl)cc3)cs2)CC1 | ? | -60.7* | ? | ? | ?
CCOC(=O)C1(Cc2ccccc2)CCN(Cc2cccc(OC)c2O)CC1 | -11.0% | -50.1* | ? | ? | -3.2%
O=C(CCCn1c(=O)c2ccccc2n(CC(=O)Nc2ccc(F)cc2F)c1=O)NCc1ccccc1Cl | / | / | ? | 16.4µM* | /
COC(=O)CN1C(=O)[C@H]2[C@@H](C3CC3)N3C(=O)CN(Cc4ccccn4)C(=O)[C@@]3(Cc3ccccc3)[C@H]2C1=O | 7.0% | 15.2 | 3.7% | -3.0% | 11.3%
O=C1C(=O)N(c2nccs2)C(c2ccccc2F)/C1=C(\O)c1ccc2c(c1)OCCO2 (configuration not stated) | ? | -1.4 | 16.4µM* | ? | ?
CC(=O)Nc1ccc(NC(=O)Cn2c(=O)n(-c3ccc(C)cc3)c(=O)c3oc4ccccc4c32)cc1 | -1.7% | 3.2 | 17.2% | 12.3% | 2.4%
O=C(c1cc([N+](=O)[O-])ccc1N1CCOCC1)N1CCN(S(=O)(=O)c2cc(Cl)ccc2Cl)CC1 | -0.8% | -0.8 | ? | ? | 0.7%
CCOC(=O)CCC(=O)Nc1nnc2n1CCS2 | / | / | 7.2% | -1.0% | /
